The values below come from ChEMBL document CHEMBL4513216, “Probing the Open Global Health Chemical Diversity Library for Multistage-Active Starting Points for Next-Generation Antimalarials” (ACS Infect Dis, 2020).

In all, about 65,000 compounds went through this assay and about 2,100 (3.2%) showed an effect of 50% or more. The median lay at about -52%. What follows is part of a selection rich in strong results, with near analogues and random picks from the rest.

The assay deals with Plasmodium falciparum. In words: Screen against P. falciparum Asexual Blood Stage (ABS), at 5uM. The class given is functional, Dd2. Conditions: tested at 5 uM.
Consider `Cc1cc2cc(CNC3CCN(CC(=O)N(C)C)CC3)oc2cc1C`, for which the INHIBITION is listed as -159%.
On to `Cn1ccnc1CN1CCCCC1c1nc(-c2ccccc2)no1` (stereo not drawn), for which the INHIBITION is on record as -149%.
As for `Cc1cc(-c2cnc(NC3CCCC3)nc2-c2ccoc2C)on1`, the INHIBITION was -65.8%.
Turning to `CC(C)(O)CN1CCN(C(=O)c2cnn(-c3ccccc3F)c2)CC1`, the INHIBITION was -73.1%.
In the case of `CSCC(=O)NC1CCN(C(C)c2ccccc2)CC1` (stereo not drawn), the INHIBITION is reported as -27.6%.
As for `CC(NC(=O)NCCCN(C)S(C)(=O)=O)c1ccc(F)cc1` (stereo not drawn), the INHIBITION is -109%.
Take `CN1CCC2(COCCN(Cc3ccc4c(c3)OCO4)C2)C1` (stereo not drawn): the INHIBITION is given as -102%.
As for `CC(=O)N1CC2C[C@]2(NC(=O)c2ccco2)C1` (stereo partly drawn), the INHIBITION is 50.3%.
To `NC(=O)c1nc2c(s1)CCN(C(=O)Nc1cccc(Cl)c1)CC2` belongs -91.8%.
Turning to `Oc1ccc(CCC2CCCCN2Cc2noc(C3CC3)n2)cc1` (stereo not drawn), the INHIBITION is -61.9%.
To `Cc1cc(N(Cc2cccs2)C2CC2)n2nc(C(F)(F)F)nc2n1` belongs 67.3%; to `Cc1noc(C)c1CN1CCO[C@H]2CN(Cc3ccc(F)cc3)C[C@H]21`, 55.3%; to `Cn1cc(CNCCn2cccn2)c(-c2cccnc2)n1`, -42%.
`Cn1cc(N2CC3(CCN(Cc4ccsc4)CC3)OCC2=O)cn1`: the INHIBITION is -22.1%.
In the case of `CCOCC1CN(C(=O)c2cccs2)Cc2cnn(CC3CC3)c21` (stereo not drawn) it was 18.5%; in that of `CC(C)CC(C)NC1CCN(c2ccc(-c3cscn3)cc2)CC1` (stereo not drawn), -115%; in that of `Cc1nc(CN2CC[C@H](OCC3CC3)[C@@H]2Cc2cccnc2)cs1`, 60.4%.
To `Cc1cc(C2CCCN(CC(=O)N3CCCc4ccccc43)C2)n[nH]1` (stereo not drawn) belongs -8.74%; to `Cc1nc(Oc2ccccc2Cl)sc1C(=O)O`, -103%.
As to `COCCN1CC[C@@H]2OC[C@H](C(=O)N(C)Cc3ccccn3)C[C@@H]2C1`, the INHIBITION was 11.1%.
In the case of `c1ccc2c(c1)cnn2CCCNC1CCOC2(CCOCC2)C1` (stereo not drawn) it was 68.9%; in that of `Cc1csc(CN2CC[C@H]3O[C@H](C(=O)Nc4cccnc4)CC[C@H]32)n1`, -18.1%.
Take `O=C(CN1CCC(C(=O)c2cc(F)ccc2F)CC1)NC1CCCC1`: the INHIBITION was -63.8%.
Consider `O=C(CC1CC1)N1CC[C@H]2[C@@H]1CCC(=O)N2c1cccnc1`, for which the INHIBITION is recorded as -27.5%.
To `CCNC(=O)C1CCCN(C(=O)Nc2ccc3c(c2)CCCN3C)C1` (stereo not drawn) belongs 13.1%; to `O=C1CCCCCN1Cc1ncnn1Cc1c(F)cccc1Cl`, -29.5%; to `COC(=O)C(c1cc(F)ccc1F)N(C)C(=O)c1cnc(C)cn1` (stereo not drawn), -85.1%.
As to `Cc1noc(C)c1CNCC1CCN(CC(O)c2ccccc2)CC1` (stereo not drawn), the INHIBITION is listed as 43.4%.
For the compound `COCCN1C[C@@H]2CN(C(=O)[C@H]3CCCO3)C[C@@H]2C1=O`, the INHIBITION is recorded as -135%.
For the compound `Cc1ccc(CN2CCCC3(CCN(Cc4ccoc4)CC3)C2)cc1`, the INHIBITION was found to be 79.8%.
For `Cc1ccc(OCC(=O)Nc2ccc(S(C)(=O)=O)cc2)cc1C`, the INHIBITION was -89.1%.
In the case of `CC(C)NC(=O)N1CCC2(CC1)C(=O)NCCN2Cc1ccccc1` it was -105%; in that of `Cc1nccn1-c1cccc(C2CCCN(C3CCCC3)C2)n1` (stereo not drawn), 1.22%; in that of `CN(C)C1(CNC(=O)CC=Cc2ccc(F)cc2)CCOCC1`, 57.5%.
To `COCCC1COC2(CCN(C(=O)c3ccsc3)CC2)C1` (stereo not drawn) belongs -101%; to `Cc1csc(N2CCN(C(=O)C3(C#N)CCCC3)CC2)n1`, -111%; to `CN(C)[C@@H]1CN(Cc2ccccn2)C[C@H]1c1cn(C)c2ccccc12`, 52.6%.
In the case of `CCN(Cc1ccncc1)c1cc(C2CCCNC2)nc(C)n1` (stereo not drawn) it was -121%.
With `CC(C)c1cc(C2CCN(C(=O)Cn3nc4ccccc4n3)CC2)[nH]n1`, the INHIBITION is given as -107%.
To `N#Cc1cccc(OCCN2CCCC2C(=O)NCC(F)(F)F)c1` (stereo not drawn) belongs 1.9%; to `C1CCC(NCCN2CCOCC2)C1`, -99.9%.
In the case of `CN(C)C(=O)c1cn2cc(-c3ccccc3Cl)n(CC3CC3)c(=O)c2n1`, the INHIBITION is recorded as 37.8%.
In the case of `Cc1cc(NC(=O)CCn2nc(C)c3ccccc32)n(C(C)C)n1` it was -75.1%.
`OC1(CN2CCC(Oc3cccnc3)CC2)CNCCOC1` (stereo not drawn): the INHIBITION is -73.6%.
To `O=C(NCC1CC1)[C@@H]1CCO[C@@H]2CCN(Cc3ccsc3)C[C@H]21` belongs 50.9%.
Turning to `Cc1cccc(Nc2cc(C)nc(C3CCN(C(C)C)C3)n2)n1` (stereo not drawn), the INHIBITION amounted to -36.6%.
To `COc1cccc(CNC2CCc3ccc(C)cc32)n1` (stereo not drawn) belongs 60.8%; to `C[C@@H]1CN(CCC(=O)N(C)Cc2ccccc2)CC[C@@]1(O)C1CCC1`, 22.8%; to `O=C(NCCc1cccs1)[C@H]1CO[C@H]2CCN(C3CCC3)C[C@H]2C1`, -9.07%.
Turning to `Cc1oc(-c2cccc(F)c2F)nc1CN(C)CCO`, the INHIBITION is reported as -82.7%.
In the case of `C[C@@H]1CN(CCC(=O)N(C)Cc2ccccc2)C[C@@]1(O)C1CCC1` it was 20.7%; in that of `Cc1nn(C)c2nc(N(Cc3cnn(C)c3)C3CCCCC3)sc12`, 60%.
To `COc1ccc(C(=O)N2C[C@@H](c3ccccc3)[C@@H]3NCCCC[C@@H]32)cc1` belongs -70.2%.
